Measured values: PubChem BioAssay (NCI)
This is part of a sample that, as a whole, favours compounds with a hit. Of some 83,000 tested, about 20% had one in any assay.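 Negative percent growth values reflect cell death: -40 means 40% of the cells present at the start died, and -100 means all died.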 The source made the active and inactive calls. How the source made its calls: active means growth percent below 10; inactive means the rest.

Key:
Test in all cases: NCI-60 one-dose screen, 48 h (100 = growth as untreated, 0 = no growth, -100 = all killed)
Conditions in all cases: 10 µM unless noted
BT-549 breast = tested on: BT-549 breast
MDA-MB-435 melanoma = tested on: MDA-MB-435 melanoma
SW-620 colon = tested on: SW-620 colon
MCF7 breast = tested on: MCF7 breast
HCT-116 colon = tested on: HCT-116 colon
HCC-2998 colon = tested on: HCC-2998 colon
KM12 colon = tested on: KM12 colon

Measured: growth

CC(C)N(Cc1ccccc1)c1c(Cl)ssc1=O
inactive: BT-549 breast 90.9% | MDA-MB-435 melanoma 108% | SW-620 colon 110% | MCF7 breast 101% | HCT-116 colon 99.9% | HCC-2998 colon 113% | KM12 colon 106%

CC(=O)[C@H]1CC[C@H]2[C@@H]3C[C@H](C)C4=CC(=O)CC[C@]4(C)[C@H]3C(=O)C[C@]12C
inactive: BT-549 breast 98% | MDA-MB-435 melanoma 119% | SW-620 colon 98.6% | MCF7 breast 99.3% | HCT-116 colon 93.1% | KM12 colon 110%

COc1ccc(C2=NN(C(C)=O)C(c3c(C)nn(-c4ccccc4)c3N3CCOCC3)C2)cc1 (configuration not stated)
inactive: BT-549 breast 77% | MDA-MB-435 melanoma 97.2% | SW-620 colon 96.6% | MCF7 breast 91.7% | HCT-116 colon 82.3% | HCC-2998 colon 102% | KM12 colon 100%

O=C(/C=C(\Nc1ccccc1)c1ccccc1)c1cn(-c2ccc([N+](=O)[O-])cc2)nn1
inactive: BT-549 breast 110% | MDA-MB-435 melanoma 102% | SW-620 colon 93.2% | MCF7 breast 103% | HCT-116 colon 92.1% | KM12 colon 110%

CC1C(=O)NC2=Nc3ccccc3C(=O)NN21 (configuration not stated)
inactive: BT-549 breast 96.9% | MDA-MB-435 melanoma 111% | SW-620 colon 97.8% | MCF7 breast 73.9% | HCT-116 colon 90.4% | HCC-2998 colon 100% | KM12 colon 101%

Cc1ccc(N/N=C(/C(=O)c2ccc(Cl)cc2)c2nc(C)cc(=O)[nH]2)cc1
inactive: BT-549 breast 118% | MDA-MB-435 melanoma 123% | SW-620 colon 93.7% | MCF7 breast 91% | HCT-116 colon 86.9% | HCC-2998 colon 116% | KM12 colon 115%

COC(=O)[C@H](Cc1cnc[nH]1)NC(=O)[C@@H](NC(=O)Nc1cc(C(F)(F)F)cc(C(F)(F)F)c1)C(C)C
active: BT-549 breast -90.7% [100 µM] | MDA-MB-435 melanoma -91.1% [100 µM] | SW-620 colon -48.2% [100 µM] | MCF7 breast -53.1% [100 µM] | HCT-116 colon -89.5% [100 µM] | HCC-2998 colon -82.2% [100 µM] | KM12 colon -94.6% [100 µM]

Nc1nc2c(c(=O)[nH]1)C1(C(=O)Nc3ccccc31)c1c(nc(N)[nH]c1=O)N2
inactive: BT-549 breast 102% | MDA-MB-435 melanoma 106% | SW-620 colon 97.3% | MCF7 breast 94.8% | HCT-116 colon 116% | HCC-2998 colon 114% | KM12 colon 101%

O=C(Nc1nc2c(C(F)(F)F)cccc2s1)c1cc(Cl)ccc1O
inactive: SW-620 colon 12.2% | HCC-2998 colon 19.3% | KM12 colon 10.5%
active: BT-549 breast -13.4% | MDA-MB-435 melanoma 5.71% | MCF7 breast 7.63% | HCT-116 colon -1.3%

O=C(/C=C/c1ccc([N+](=O)[O-])cc1)c1ccc2c3c(cccc13)CC2
inactive: BT-549 breast 84% | MDA-MB-435 melanoma 97.8% | SW-620 colon 47.1% | MCF7 breast 22% | HCT-116 colon 38.6% | HCC-2998 colon 79.3% | KM12 colon 72.5%

CC(C)Sc1nc(Cl)c(C#N)c(-c2ccc(F)cc2)n1
inactive: BT-549 breast 108% | MDA-MB-435 melanoma 101% | SW-620 colon 72.2% | MCF7 breast 96.4% | HCT-116 colon 62% | HCC-2998 colon 112% | KM12 colon 107%

Clc1ccc(C2c3ccccc3-c3nccn32)c(Cl)c1 (configuration not stated)
inactive: BT-549 breast 83.8% | MDA-MB-435 melanoma 89.6% | SW-620 colon 85.4% | MCF7 breast 80.5% | HCT-116 colon 49% | KM12 colon 79.2%

CC[C@@H](C)/C=C(C)/C=C/C(=O)c1c(O)c(-c2ccc(O)cc2)cn(OC2CC(=O)CCC(C)OC(=O)CC2O)c1=O (some centres not stated)
active: HCC-2998 colon 8.22%
inactive: BT-549 breast 14.6% | MDA-MB-435 melanoma 12.4% | SW-620 colon 22.9% | MCF7 breast 21.7% | HCT-116 colon 18.5% | KM12 colon 19.8%

N#Cc1c(NC(=O)c2ccco2)[n+]([O-])c2cc(Cl)c(Cl)cc2[n+]1[O-]
inactive: BT-549 breast 94.4% | MDA-MB-435 melanoma 126% | SW-620 colon 119% | MCF7 breast 87.8% | HCT-116 colon 105% | HCC-2998 colon 109% | KM12 colon 131%

O=C1C(=O)c2c(nc3ccc(Cl)cn23)-c2ccccc21
active: BT-549 breast -99.4% | MDA-MB-435 melanoma -89.5% | SW-620 colon -100% | MCF7 breast -88% | HCT-116 colon -95.3% | HCC-2998 colon -95.8% | KM12 colon -68.7%

CCNCCCn1c2c(c3ccc(F)cc3c1=O)C(=O)c1cc(OC)cnc1-2
active: BT-549 breast -22.7% | MDA-MB-435 melanoma 1.77% | SW-620 colon -16.1% | MCF7 breast -4.74% | HCT-116 colon -62.1% | HCC-2998 colon -56.1% | KM12 colon 1.84%

COc1cc(-c2nc3sc4c(c3c(=O)[nH]2)CCCCCC4)cc(OC)c1OC
inactive: BT-549 breast 53.1% | SW-620 colon 30.3% | MCF7 breast 15% | HCT-116 colon 20.3% | KM12 colon 28.6%
active: MDA-MB-435 melanoma -18% | HCC-2998 colon -1.77%

Cc1cc(Br)c(C)cc1Br
inactive: BT-549 breast 99.9% | MDA-MB-435 melanoma 99.8% | SW-620 colon 108% | MCF7 breast 98.2% | HCT-116 colon 99.1% | HCC-2998 colon 115% | KM12 colon 103%

CCSc1nc(-c2ccc(F)cc2)c(C#N)c(=O)[nH]1
inactive: BT-549 breast 105% | MDA-MB-435 melanoma 101% | SW-620 colon 107% | MCF7 breast 102% | HCT-116 colon 109% | HCC-2998 colon 99.8% | KM12 colon 100%

COc1ccc(Oc2ccccc2NC(=O)CNC(=O)c2cccc3ccccc23)cc1
inactive: BT-549 breast 30.9% [5 µM] | SW-620 colon 25.6% [5 µM] | MCF7 breast 23.5% [5 µM] | HCT-116 colon 10.9% [5 µM] | HCC-2998 colon 33.7% [5 µM] | KM12 colon 26.5% [5 µM]
active: MDA-MB-435 melanoma 1.66% [5 µM]

COc1cnc2c(c1)C(=O)c1c-2n(CCCN2CCC(O)CC2)c(=O)c2cc(F)ccc12
inactive: HCC-2998 colon 13.5%
active: BT-549 breast 0.525% | MDA-MB-435 melanoma 8.13% | SW-620 colon 6.58% | MCF7 breast 0.145% | HCT-116 colon -71.7% | KM12 colon -6.17%

COc1ccc2c(c1)CC/C(=C\c1ccc(OCC(=O)Nc3nc4ccccc4s3)cc1)C2=O
inactive: BT-549 breast 83.6% | MDA-MB-435 melanoma 100% | SW-620 colon 93.9% | MCF7 breast 98.4% | HCT-116 colon 89.1% | HCC-2998 colon 87.6% | KM12 colon 108%

CC(C)Cn1cnc2c(NCn3nc(-c4cc(Cl)cc(Cl)c4Cl)n(/N=C/c4ccc(Cl)cc4)c3=S)nc3ccccc3c21
inactive: BT-549 breast 92.3% | MDA-MB-435 melanoma 110% | SW-620 colon 98.5% | MCF7 breast 97.2% | HCT-116 colon 66.1% | HCC-2998 colon 80.6% | KM12 colon 96.6%

COc1ccc2c(c1)sc1nc(-c3ccc(N(C)C)cc3)cn12
inactive: BT-549 breast 99% | MDA-MB-435 melanoma 104% | SW-620 colon 104% | MCF7 breast 84% | HCT-116 colon 91.7% | HCC-2998 colon 92% | KM12 colon 75.8%

CC1=C([Se]CC(OC(=O)[C@@H](CSSC(C)(C)C)NC(=O)C(C)(C)C)C(=O)NCCCCCC(=O)OCc2ccccc2)C(=O)c2ccccc2C1=O (some centres not stated)
inactive: MDA-MB-435 melanoma 14.2% | MCF7 breast 30.3%
active: BT-549 breast -64.2% | SW-620 colon 9.84% | HCT-116 colon -18% | HCC-2998 colon -63.9% | KM12 colon 6.76%

O=C1/C(=C/c2ccc(F)cc2)Cc2ccccc21
inactive: BT-549 breast 89.6% | MDA-MB-435 melanoma 107% | SW-620 colon 104% | MCF7 breast 27.3% | HCT-116 colon 87.9% | HCC-2998 colon 89.9% | KM12 colon 106%

CCOc1nc(-c2ccco2)n2nc(-c3ccco3)cc2n1
inactive: BT-549 breast 119% | MDA-MB-435 melanoma 114% | SW-620 colon 107% | MCF7 breast 39.8% | HCT-116 colon 108% | HCC-2998 colon 123% | KM12 colon 91.7%

OC(c1cc(-c2cccc(Cl)c2)nc2ccccc12)C1CCCCN1 (configuration not stated)
active: MDA-MB-435 melanoma -56.9% | SW-620 colon -66.6% | MCF7 breast -86.9% | HCT-116 colon -89.8% | KM12 colon -88.1%
inactive: BT-549 breast 67%

N#Cc1ncc(-c2ccc(C(F)(F)F)cc2)c(NC2CCCCCC2)n1
inactive: BT-549 breast 49.5% | SW-620 colon 19.9% | MCF7 breast 14% | HCT-116 colon 15.6% | HCC-2998 colon 73.2% | KM12 colon 22.3%
active: MDA-MB-435 melanoma 8.67%

CCC(=O)Nc1cc2c(cc1Cl)-c1ccccc1C2
inactive: BT-549 breast 86.1% | MDA-MB-435 melanoma 113% | SW-620 colon 101% | MCF7 breast 95.2% | HCT-116 colon 99.2% | HCC-2998 colon 87% | KM12 colon 95.2%

COc1ccc(C2CC(c3ccc(Nc4ccnc5cc(Cl)ccc45)cc3)=NN2C(C)=O)cc1 (configuration not stated)
inactive: BT-549 breast 68.5% | MDA-MB-435 melanoma 23% | SW-620 colon 87.2% | MCF7 breast 55.7% | HCT-116 colon 61.3% | HCC-2998 colon 70% | KM12 colon 59.3%

O=C(Nc1ccccc1)P(=O)(O)c1ccccc1
inactive: BT-549 breast 110% | MDA-MB-435 melanoma 111% | SW-620 colon 101% | MCF7 breast 96.8% | HCT-116 colon 98.1% | HCC-2998 colon 97.3% | KM12 colon 99.8%

COc1cccc(CCN2C(=O)CCC3=C2CCC3=O)c1
inactive: BT-549 breast 101% | MDA-MB-435 melanoma 107% | SW-620 colon 119% | MCF7 breast 103% | HCT-116 colon 97.7% | HCC-2998 colon 104%

CCOC(=O)CNC(=O)C1(NC(=O)CNC(=O)OCc2ccccc2)CCCC1
inactive: BT-549 breast 98% | MDA-MB-435 melanoma 95.6% | SW-620 colon 110% | MCF7 breast 96.6% | HCT-116 colon 101% | HCC-2998 colon 105% | KM12 colon 108%

COc1c(Br)cc(C(c2cc(Br)c(OC)c(Br)c2)c2ccccc2C(=O)O)cc1Br
inactive: BT-549 breast 82.8% | MDA-MB-435 melanoma 104% | SW-620 colon 99.9% | MCF7 breast 96.5% | HCT-116 colon 90.2% | KM12 colon 103%

CC(=O)N1N=C(c2ccc(Cl)cc2)CC1c1c(C)nn(-c2ccccc2)c1N(C)Cc1ccccc1 (configuration not stated)
inactive: BT-549 breast 88.5% | MDA-MB-435 melanoma 87% | SW-620 colon 80.6% | MCF7 breast 72.2% | HCT-116 colon 53.1% | HCC-2998 colon 88.2% | KM12 colon 74.8%

COc1ccc2c(c1)[n+](=O)c(C(=O)/C=C/c1cc(OC)c(OC)c(OC)c1)c(C)n2[O-]
inactive: BT-549 breast 28.8% | MDA-MB-435 melanoma 69.5% | SW-620 colon 72.4% | MCF7 breast 45.6% | HCT-116 colon 50.3% | HCC-2998 colon 98.1% | KM12 colon 88.6%

Cc1n(Cc2ccc3ccccc3c2)c2ccccc2[n+]1Cc1ccc2ccccc2c1
active: BT-549 breast -79.7% | MDA-MB-435 melanoma -72.8% | SW-620 colon -60.7% | MCF7 breast -70.9% | HCT-116 colon -91% | HCC-2998 colon -87% | KM12 colon -77.7%

CNCCCn1c2c(c3ccc(F)cc3c1=O)C(=O)c1cc(OC)cnc1-2
active: BT-549 breast -6.14% | MDA-MB-435 melanoma 4.12% | SW-620 colon -2.67% | MCF7 breast 0.0252% | HCT-116 colon -78% | HCC-2998 colon 8% | KM12 colon -0.739%
